A number with no mark means an inactive call. Records with an inconclusive call do not appear. Active and inactive are the calls of the source. Unless noted, the call rests on the fitted dose curve.

Test [1] in a line: Nuclear factor erythroid 2-related factor 2/antioxidant responsive element (Nrf2/ARE) small molecule agonists: qHTS cell viability counter screen in human keratinocytes (AID 1919968; active means well fitted curve in the direction sought with a large enough effect in the repeat runs; an effect the other way counts as inactive or inconclusive; further: nearly all actives have a fitted effect of over 55% in size). A digest of the protocol:
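Measured as CellTiter-Fluor fluorescence, this readout tracks cytotoxicity in the same wells as the ARE-luciferase screen. HaCaT reporter cells (1,500/well) received compounds after a 5 h pre-incubation and were exposed for 23 h.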

A short description of test [2]: Nuclear factor erythroid 2-related factor 2/antioxidant responsive element (Nrf2/ARE) small molecule agonists: luciferase reporter gene qHTS assay in human keratinocytes (AID 1919969). Further: nearly all actives have a fitted effect of over 35% in size. Further: potency means the concentration at half of the fitted maximal effect.
For test [3], the target named is Gonadotropin-releasing hormone receptor (Homo sapiens) (UniProt P30968). As to the kind of experiment: Human gonadotropin-releasing hormone receptor (GnRHR) small molecule agonists, calcium flux assay in GnRHR-HEK293 cells (AID 1920063). Further: nearly all actives have a fitted effect of over 35% in size. A digest of the protocol:
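Fluorescence kinetics (480 nm excitation, 540 nm emission; 3 min, 1 s steps) report calcium mobilisation in human GnRHR-HEK293 cells in agonist mode. Dye incubation: 1 h, 37 C.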

The target of test [4] is KiSS-1 receptor (Homo sapiens) (UniProt Q969F8). As to the kind of experiment: Human kisspeptin (KISS1R) small molecule agonists, calcium flux assay in KISS1R-HEK293 cells (AID 1920064; active means well fitted curve in the direction sought with a large enough effect in the repeat runs; an effect the other way counts as inactive or inconclusive). A digest of the protocol: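 Measures KISS1R agonism through calcium-sensitive dye fluorescence in stably transfected HEK293 cells, read for 3 min after pin-tool compound delivery; 15-point titrations in triplicate.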
Sequence of KiSS-1 receptor (Homo sapiens) (Q969F8 whole entry, looked up): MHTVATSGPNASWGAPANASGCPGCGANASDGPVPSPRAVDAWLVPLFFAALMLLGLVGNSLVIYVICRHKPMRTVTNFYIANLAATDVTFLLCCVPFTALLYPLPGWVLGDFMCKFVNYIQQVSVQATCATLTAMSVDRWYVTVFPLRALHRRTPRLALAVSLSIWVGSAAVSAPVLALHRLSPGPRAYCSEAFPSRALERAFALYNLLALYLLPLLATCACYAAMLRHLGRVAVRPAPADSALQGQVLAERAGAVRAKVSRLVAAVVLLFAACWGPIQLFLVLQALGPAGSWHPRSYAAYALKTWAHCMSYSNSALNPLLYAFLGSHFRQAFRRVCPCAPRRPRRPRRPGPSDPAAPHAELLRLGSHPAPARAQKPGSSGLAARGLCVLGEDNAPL

Test [5] in a line: G protein-coupled receptor (GPCR) small molecule agonists, calcium flux assay: HEK293 wild type cell line counter screen (AID 1920065). A digest of the protocol:
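Readout: fluorescence at 480 nm excitation/540 nm emission, sampled at 1 s intervals for 3 min. Cells had been cultured 18 h, then dye-loaded 1 h at 37 C before compound or ATP addition.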

Test [6] is described as follows: p53 small molecule agonists, cell-based qHTS assay with human liver microsomes (AID 1963577). A digest of the protocol:
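p53RE-bla reporter cells were pre-incubated 5 h at 37 C, then treated with compounds plus human liver microsomes (0.5 mg/mL final) and NADPH (0.5 mg/mL final) for 16 h at 37 C. Beta-lactamase activity was read by LiveBLAzer fluorescence after 2 h at room temperature.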

Test [7] in a line: p53 small molecule agonists, cell-based qHTS assay with rat liver microsomes (AID 1963578). A digest of the protocol:
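p53RE-bla cells were exposed to compounds together with rat liver microsomes (0.5 mg/mL final) and NADPH (0.5 mg/mL final) for 16 h at 37 C, then read by LiveBLAzer beta-lactamase fluorescence after 2 h at room temperature.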

Test [8] is described as follows: p53 small molecule agonists, cell-based qHTS assay with human liver microsomes: qHTS cell viability counter screen (AID 1963579). Further: nearly all actives have a fitted effect of over 45% in size. Further: potency means the concentration at half of the fitted maximal effect. An outline of the steps:
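p53RE-bla cells (4,000/well) were pre-incubated 5 h at 37 C, then given compounds in DMSO plus human liver microsomes (0.5 mg/mL final) and NADPH (0.5 mg/mL final) for 16 h at 37 C. Viability was read by CellTiter-Glo luminescence.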

Test [9] can be described thus: p53 small molecule agonists, cell-based qHTS assay with rat liver microsomes: qHTS cell viability counter screen (AID 1963580). Further: nearly all actives have a fitted effect of over 45% in size. A digest of the protocol:
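Viability is assessed in parallel with the p53 reporter read: HCT-116 p53RE-bla cells receive compounds plus rat microsomes and NADPH (0.5 mg/mL final apiece), incubate 16 h at 37 C, and then CellTiter-Glo luminescence is recorded.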

The nature of test [10]: p53 small molecule agonists, cell-based qHTS assay (AID 1963582; active means well fitted activation curve with a large enough effect in the signal ratio in the repeat runs, not every such curve was filed as active; the % refers to the signal ratio). An outline of the steps: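 Compounds are pin-transferred in DMSO onto p53RE-bla cells and incubated 16 h at 37 C. The B/G FRET beta-lactamase substrate is then applied for 2 h at RT and fluorescence recorded.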
For test [11], the target named is 5-hydroxytryptamine receptor 2A (Homo sapiens) (UniProt P28223). As to the kind of experiment: 5-hydroxytryptamine receptor 2A (HTR2A) small molecule antagonists, cell-based qHTS assay (AID 1963586). Further: nearly all actives have a fitted effect of over 45% in size. A digest of the protocol:
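Antagonist-mode intracellular calcium assay: DOI (4 nM) added after 5 min compound pre-incubation at room temperature to dye-loaded HTR2A-CHO cells. Fluorescence followed for 3 min, sampled every second.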

For test [12] the target is unchanged. As to the kind of experiment: 5-hydroxytryptamine receptor 2A (HTR2A) small molecule agonists, cell-based qHTS assay (AID 1963587). Further: nearly all actives have a fitted effect of over 30% in size. An outline of the steps:
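CHO cells stably expressing human HTR2A, plated 18 h, loaded with calcium dye 1 h at 37 C. Agonist mode: compounds added and intracellular calcium fluorescence recorded kinetically for 2 min at 1 sec intervals.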

Test [13] has as its target Muscarinic acetylcholine receptor M1 (Homo sapiens) (UniProt P11229). As to the kind of experiment: Cholinergic receptor muscarinic 1 (CHRM1) small molecule antagonists, cell-based qHTS assay (AID 1963588). Further: nearly all actives have a fitted effect of over 40% in size. Further: potency means the concentration at half of the fitted maximal effect. A digest of the protocol:
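CHRM1-CHO calcium-flux assay, antagonist mode. Cells were seeded 18 h, dye-loaded 1 h at 37 C and given compound for 5 min at RT, then acetylcholine was added at 50nM. FDSS fluorescence was read 3 min; 15 concentrations, three runs.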

Test [14] has the same target. Briefly: Cholinergic receptor muscarinic 1 (CHRM1) small molecule agonists, cell-based qHTS assay (AID 1963589). Further: nearly all actives have a fitted effect of over 35% in size. An outline of the steps: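 Each compound was tested at 15 concentrations across three independent runs on dye-loaded CHO cells stably expressing human CHRM1, reading intracellular calcium fluorescence kinetically at 1 sec intervals.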
Test [15] is described as follows: cAMP Responsive Elements (CRE) small molecule agonists, cell-based qHTS assay (AID 1963590). An outline of the steps:
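Cell line: CRE-bla HEK 293T; medium DMEM/10% dialyzed FBS/0.1 mM NEAA/1 mM pyruvate/25 mM HEPES; 3 h compound exposure; beta-lactamase FRET readout after 2 h substrate loading at RT.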

Test [16] in a line: cAMP Responsive Elements (CRE) small molecule antagonists, cell-based qHTS assay (AID 1963591; active means well fitted inhibition curve with a large enough effect in the signal ratio in the repeat runs, not every such curve was filed as active; the % refers to the signal ratio). A digest of the protocol:
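Inhibition of NKH477-driven (0.25 uM final) CRE-beta-lactamase signal in HEK293T cells, 3 h compound exposure at 37 °C, detected by FRET substrate fluorescence.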

The target of test [17] is Beta-2 adrenergic receptor (Homo sapiens) (UniProt P07550). Briefly: Adrenergic beta2 receptor (ADRB2) small molecule antagonists, cell-based qHTS assay (AID 1963592). Further: series mostly up to about 92 µM; nearly all actives have a fitted effect of over 50% in size. An outline of the steps: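 Cells (CHO, stable ADRB2 overexpression) incubated 18-20hr at 37C; compounds added from DMSO; agonist mix (1nM isoproterenol, 100uM IBMX, 25uM Ro-20-1724) added; 0.5hr RT; d2-cAMP and anti-cAMP-cryptate added; 1hr RT; 665/615 nm read.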
Sequence of Beta-2 adrenergic receptor (Homo sapiens) (P07550 whole entry, looked up): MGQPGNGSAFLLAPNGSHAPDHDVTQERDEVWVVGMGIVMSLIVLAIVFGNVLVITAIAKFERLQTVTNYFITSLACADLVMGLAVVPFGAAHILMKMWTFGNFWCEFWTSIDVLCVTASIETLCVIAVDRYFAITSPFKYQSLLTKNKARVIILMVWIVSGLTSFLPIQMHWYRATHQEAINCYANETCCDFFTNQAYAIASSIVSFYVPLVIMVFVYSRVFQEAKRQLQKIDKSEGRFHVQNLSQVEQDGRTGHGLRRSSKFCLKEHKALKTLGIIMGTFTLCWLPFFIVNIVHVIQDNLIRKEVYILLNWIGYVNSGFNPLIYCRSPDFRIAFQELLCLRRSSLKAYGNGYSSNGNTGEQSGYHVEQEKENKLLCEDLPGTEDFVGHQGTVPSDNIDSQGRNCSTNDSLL

Test [18] addresses D(2) dopamine receptor (Homo sapiens) (UniProt P14416). Briefly: Dopamine D2 receptor (DRD2) small molecule agonists, cell-based qHTS assay (AID 1963594). Further: nearly all actives have a fitted effect of over 35% in size. An outline of the steps:
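HEK293 cells stably expressing human DRD2, pre-treated with PDE inhibitor Ro20-1724 (0.1 mM final) and compound 10 min at room temperature, then stimulated with NKH477 (200nM […]) for 30 min. cAMP read by HTRF (665/620 nm).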

Test [19] has the same target. Briefly: Dopamine D2 receptor (DRD2) small molecule antagonists, cell-based qHTS assay (AID 1963595; active means well fitted inhibition curve with a large enough effect in the signal ratio in the repeat runs, with a control signal flat; the % refers to the signal ratio). An outline of the steps:
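HEK293 cells stably expressing DRD2, preincubated with 0.1 mM Ro20-1724 and compounds 10 min, were stimulated with 200 nM NKH477 plus 12 nM quinpirole for 30 min at room temperature; cAMP measured by HTRF (665/620 nm).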

The target of test [20] is Beta-2 adrenergic receptor (Homo sapiens) (UniProt P07550). Briefly: Adrenergic beta2 receptor (ADRB2) small molecule agonists, cell-based qHTS assay (AID 1963593).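 Further: CHO cells stably overexpressing human ADRB2.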 An outline of the steps: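 CHO cells stably over-expressing ADRB2 were plated overnight at 37C, then dosed with compounds plus a stimulation mix containing 100uM IBMX and 25uM Ro-20-1724 for 0.5hr at room temperature. cAMP was measured by HTRF competition, 1hr.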
On the % scale 0 is the no-effect control and ±100 the full control effect.

Sequence of D(2) dopamine receptor (Homo sapiens) (P14416 whole entry, looked up): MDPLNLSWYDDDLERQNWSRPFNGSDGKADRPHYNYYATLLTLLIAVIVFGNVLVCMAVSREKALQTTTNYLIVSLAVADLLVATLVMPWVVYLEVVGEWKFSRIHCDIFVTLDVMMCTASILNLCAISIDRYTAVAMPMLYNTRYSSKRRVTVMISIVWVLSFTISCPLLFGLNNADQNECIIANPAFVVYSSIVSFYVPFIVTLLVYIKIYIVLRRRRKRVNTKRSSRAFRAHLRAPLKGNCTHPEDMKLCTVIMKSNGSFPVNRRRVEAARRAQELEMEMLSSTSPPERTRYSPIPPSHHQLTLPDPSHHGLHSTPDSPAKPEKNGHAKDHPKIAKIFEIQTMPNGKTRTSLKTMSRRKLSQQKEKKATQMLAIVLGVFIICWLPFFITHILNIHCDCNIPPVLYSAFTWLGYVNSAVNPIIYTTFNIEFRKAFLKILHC
Sequence of Gonadotropin-releasing hormone receptor (Homo sapiens) (P30968 whole entry, looked up): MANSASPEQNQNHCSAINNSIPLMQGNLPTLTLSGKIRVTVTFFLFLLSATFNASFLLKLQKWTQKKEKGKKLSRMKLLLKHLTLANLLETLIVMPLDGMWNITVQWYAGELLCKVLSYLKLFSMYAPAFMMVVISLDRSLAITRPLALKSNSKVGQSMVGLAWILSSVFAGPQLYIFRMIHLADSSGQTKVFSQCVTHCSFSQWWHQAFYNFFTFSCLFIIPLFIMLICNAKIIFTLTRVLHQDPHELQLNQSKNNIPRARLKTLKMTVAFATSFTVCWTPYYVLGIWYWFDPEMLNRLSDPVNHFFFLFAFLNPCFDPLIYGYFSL
Sequence of Muscarinic acetylcholine receptor M1 (Homo sapiens) (P11229 whole entry, looked up): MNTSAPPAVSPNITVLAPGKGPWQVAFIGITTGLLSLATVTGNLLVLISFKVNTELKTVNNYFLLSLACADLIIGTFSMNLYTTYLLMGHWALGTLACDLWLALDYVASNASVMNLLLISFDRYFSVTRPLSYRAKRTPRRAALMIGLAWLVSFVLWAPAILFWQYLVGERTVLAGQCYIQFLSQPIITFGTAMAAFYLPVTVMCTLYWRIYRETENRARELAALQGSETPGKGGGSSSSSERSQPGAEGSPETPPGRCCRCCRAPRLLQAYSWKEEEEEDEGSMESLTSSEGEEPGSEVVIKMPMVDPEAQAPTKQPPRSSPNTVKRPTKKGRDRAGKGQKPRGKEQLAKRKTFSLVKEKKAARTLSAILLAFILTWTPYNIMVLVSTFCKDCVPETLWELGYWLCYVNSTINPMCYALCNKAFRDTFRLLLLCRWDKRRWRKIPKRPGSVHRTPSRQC
Sequence of 5-hydroxytryptamine receptor 2A (Homo sapiens) (P28223 whole entry, looked up): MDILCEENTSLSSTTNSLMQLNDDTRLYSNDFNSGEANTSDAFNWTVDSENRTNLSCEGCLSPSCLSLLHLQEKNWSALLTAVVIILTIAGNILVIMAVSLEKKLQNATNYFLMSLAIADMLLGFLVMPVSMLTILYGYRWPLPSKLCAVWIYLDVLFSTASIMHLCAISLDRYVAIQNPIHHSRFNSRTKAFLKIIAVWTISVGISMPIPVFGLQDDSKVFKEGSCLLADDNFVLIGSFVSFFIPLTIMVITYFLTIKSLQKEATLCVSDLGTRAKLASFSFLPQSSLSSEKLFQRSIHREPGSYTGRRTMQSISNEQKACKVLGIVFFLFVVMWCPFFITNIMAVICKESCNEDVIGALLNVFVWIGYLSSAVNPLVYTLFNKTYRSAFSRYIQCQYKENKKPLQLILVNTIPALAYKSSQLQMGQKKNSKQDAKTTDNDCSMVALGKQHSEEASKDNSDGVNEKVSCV

Take `BrC(Br)C(Br)Br`: the Potency result in test [1], in [2], in test [3], in test [6], in test [7] and in test [8] was “inactive” throughout. Also, the Potency entry in [9], in test [10], in test [11], in test [12], in test [13] and in [14] was “inactive” each time. Moreover, the Potency entry in [15], in test [16], in test [17], in test [18] and in test [19] was “inactive” in each case. For the same compound, the result in test [4] and in [5] was inactive.
`O=C(O)c1cccc(Cl)n1`: the Potency result in test [1], in [3], in [6], in [7], in test [9] and in test [10] was “inactive” throughout. Moreover, the Potency result in test [11], in test [12], in test [13], in test [14], in test [16] and in test [17] was “inactive” throughout. Further, the Potency entry in [20], in [18] and in [19] was “inactive” throughout. The Potency is 68.6 µM (active) in [2] and 40.8 µM (active) in test [8]. Further, the outcome in test [4] and in [5] was inactive.
In the case of `CCCCOCC(C)O` (stereo not given), the Potency result in test [1], in [2], in test [3], in [6], in test [7] and in [8] was “inactive” each time. Further, the Potency entry in [9], in [10], in test [11], in test [12], in test [13] and in [14] was “inactive” each time. Also, the Potency entry in test [15], in test [16], in test [17], in test [18] and in test [19] was “inactive” each time. Besides, the outcome in test [4] and in test [5] was inactive.
In the case of `CCCCCCCCCCCCCC=O`, the activity change, negative = cytotoxicity in [1] was -1.13% [at 8.39 µM]; in test [8] it was -3.87% [at 5.99 µM]; in test [9], 0.418% [at 5.99 µM]. Moreover, the activity, positive = activation in test [2] is 0.0623% [at 8.39 µM]. The activity change in test [3] was -0.408% [at 5.22 µM, active compounds read high]. For the same compound, the activation in test [4] was 0.0205% [at 6.97 µM]; in [5], 0.0655% [at 5.23 µM]; in test [6], 0.781% [at 5.99 µM]; in test [7] it was -2.08% [at 5.99 µM]; in test [10], 5.85% [at 5.99 µM]; in test [12], -1.86% [at 7.02 µM]. Besides, the figures for the activation in test [14], in test [15] and in test [18] were 0.649% [at 6.97 µM], -0.0207% [at 8.39 µM] and 1.32% [at 8.39 µM], respectively. Further, the activity, negative = inhibition was 4.12% [at 5.62 µM] in [11] and 4.29% [at 5.58 µM] in test [13]. Also, the activity change, negative = inhibition in test [16] is 0.604% [at 8.39 µM]; in test [17], 0.833% [at 8.39 µM]; in test [19] it was 7.61% [at 8.38 µM].
`Cc1cc(CCCOc2c(C)cc(-c3noc(C(F)(F)F)n3)cc2C)on1`: the Potency entry in test [1], in test [3], in [6], in test [7], in test [8] and in test [9] was “inactive” each time. Also, the Potency entry in test [10], in [11], in [12], in test [13], in test [14] and in test [15] was “inactive” each time. For the same compound, the Potency entry in [16] and in [19] was “inactive” throughout. In test [2], the Potency is 11.9 µM (active). Besides, the result in test [4] and in test [5] was inactive.
Consider `CC1(C)CC(O)CC(C)(C)N1`, for which the Potency entry in test [1], in [2], in test [3], in test [6], in [7] and in [8] was “inactive” in each case. For the same compound, the Potency entry in test [9], in test [10], in test [11], in test [12], in [13] and in test [14] was “inactive” in each case. Further, the Potency entry in test [15], in [16], in test [17] and in test [19] was “inactive” each time. The outcome in [4] and in test [5] was inactive.
As to `C[N+]12CCC(CC1)C(OC(=O)C(O)(c1ccccc1)c1ccccc1)C2` (stereo not given), the Potency result in [1], in test [2], in [3], in test [6], in test [7] and in [8] was “inactive” each time. For the same compound, the Potency result in test [9], in test [10], in test [11], in [12], in test [14] and in [15] was “inactive” each time. Besides, the Potency entry in [16], in test [17], in test [20] and in test [19] was “inactive” throughout. Moreover, the outcome in test [4] and in [5] was inactive. The Potency in test [13] was 0.0013 µM (active).

The values above are taken from PubChem BioAssay (Tox21).
